Outcome and AC50 data for 14 molecules are collected here from PubChem BioAssay (EPA / NIEHS).

Test [1] deals with human Peroxisome Proliferator-activated Receptor delta (PPARd), PPARD (gene 5467) (UniProt Q03181). The test can be described thus: ATG_PPARd_TRANS: Attagene TRANS-FACTORIAL HepG2 Assay for human Peroxisome Proliferator-activated Receptor delta (PPARd) (AID 2283002). Summed up:
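Read-out: reporter mRNA induction, quantified by fluorescent RT-PCR products resolved by capillary electrophoresis. Human HepG2 liver cells carried transiently transfected Gal4-UAS reporter constructs with chimeric NR-Gal4 fusions. Cells were dosed for 24 h; DMSO served as baseline.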

The target of test [2] is human Retinoic Acid Receptor beta (RARb), RARB (gene 5915) (UniProt P10826). The test can be described thus: ATG_RARb_TRANS: Attagene TRANS-FACTORIAL HepG2 Assay for human Retinoic Acid Receptor beta (AID 2283004). Summed up: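 Readout is reporter mRNA induction: RNA reverse-transcribed, PCR-amplified, FAM-labelled, HpaI-cut and resolved by capillary electrophoresis. Transiently transfected HepG2 cells carrying exogenous NR–Gal4 chimeras were dosed for 24 h; activity fitted upward relative to DMSO.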
human Retinoic Acid Receptor beta (RARb), RARB (gene 5915), sequence (P10826 whole entry, looked up, the tested form may be a part): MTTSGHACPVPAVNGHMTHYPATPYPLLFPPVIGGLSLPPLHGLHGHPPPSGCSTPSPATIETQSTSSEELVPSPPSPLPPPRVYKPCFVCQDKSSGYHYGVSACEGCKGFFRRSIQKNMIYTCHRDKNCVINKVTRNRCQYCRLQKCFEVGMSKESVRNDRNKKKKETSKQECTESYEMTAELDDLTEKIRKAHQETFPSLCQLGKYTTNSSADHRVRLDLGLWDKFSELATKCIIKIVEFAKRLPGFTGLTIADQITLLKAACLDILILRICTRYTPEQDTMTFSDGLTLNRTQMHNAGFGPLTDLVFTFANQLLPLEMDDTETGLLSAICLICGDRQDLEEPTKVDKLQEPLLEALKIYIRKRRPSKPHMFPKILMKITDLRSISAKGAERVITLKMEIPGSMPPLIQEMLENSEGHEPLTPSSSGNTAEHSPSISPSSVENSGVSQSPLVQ

The target of test [3] is Nuclear receptor subfamily 1 group I member 2 (Homo sapiens) (UniProt O75469). As to the kind of experiment: ATG_PXR_TRANS: Attagene TRANS-FACTORIAL HepG2 Assay for human Pregnane X Receptor (PXR) (AID 2283008). The essentials: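 Read-out is fluorescence of labelled reporter cDNA fragments separated by capillary electrophoresis after RT-PCR and HpaI digestion. Source: HepG2 cells carrying PXR-GAL4/UAS reporter constructs, treated 24 h; activity fitted upward relative to DMSO.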
Nuclear receptor subfamily 1 group I member 2 (Homo sapiens), sequence (O75469 whole entry, looked up, the tested form may be a part): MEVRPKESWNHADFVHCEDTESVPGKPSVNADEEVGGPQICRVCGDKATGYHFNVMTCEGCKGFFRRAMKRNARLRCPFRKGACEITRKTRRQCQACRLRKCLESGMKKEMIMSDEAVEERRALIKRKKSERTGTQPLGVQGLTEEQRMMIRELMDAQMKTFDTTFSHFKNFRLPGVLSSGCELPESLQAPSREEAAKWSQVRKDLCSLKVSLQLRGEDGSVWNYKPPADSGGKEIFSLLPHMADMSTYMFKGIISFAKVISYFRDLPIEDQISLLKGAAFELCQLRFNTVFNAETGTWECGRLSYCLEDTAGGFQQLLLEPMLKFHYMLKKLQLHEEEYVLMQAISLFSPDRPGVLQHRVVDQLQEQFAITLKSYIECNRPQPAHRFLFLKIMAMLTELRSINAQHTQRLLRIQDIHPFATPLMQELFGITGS

The target of test [4] is human RAR-related Orphan Receptor beta (RORb), RORB (gene 6096) (UniProt Q92753). As to the kind of experiment: ATG_RORb_TRANS: Attagene TRANS-FACTORIAL HepG2 Assay for human RAR-related Orphan Receptor beta (RORb) (AID 2283010). The essentials: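 HepG2 cells were transiently transfected with multiplexed GAL4-UAS reporter units expressing chimeric nuclear receptor–GAL4 proteins, then dosed for 24 h. Reporter mRNA was quantified by RT-PCR with fluorescent labelling and capillary electrophoresis; gain of signal was fitted relative to DMSO.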
human RAR-related Orphan Receptor beta (RORb), RORB (gene 6096), sequence (Q92753 whole entry, looked up, the tested form may be a part): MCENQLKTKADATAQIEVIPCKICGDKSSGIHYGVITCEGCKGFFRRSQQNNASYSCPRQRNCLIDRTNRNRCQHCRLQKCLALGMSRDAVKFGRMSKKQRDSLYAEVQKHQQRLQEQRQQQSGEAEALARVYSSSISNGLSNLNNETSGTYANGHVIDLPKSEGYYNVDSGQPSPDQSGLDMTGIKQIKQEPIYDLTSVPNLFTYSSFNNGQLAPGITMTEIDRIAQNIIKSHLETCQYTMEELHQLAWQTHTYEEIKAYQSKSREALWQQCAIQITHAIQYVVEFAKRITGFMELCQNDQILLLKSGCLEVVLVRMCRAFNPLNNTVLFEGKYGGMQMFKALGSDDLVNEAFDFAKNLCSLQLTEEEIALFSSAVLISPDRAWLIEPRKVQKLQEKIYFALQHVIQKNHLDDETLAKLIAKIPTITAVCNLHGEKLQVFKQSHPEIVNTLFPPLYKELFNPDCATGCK

Test [5] has as its target human RAR-related Orphan Receptor gamma (RORg), RORC (gene 6097) (UniProt P51449). The test can be described thus: ATG_RORg_TRANS: Attagene TRANS-FACTORIAL HepG2 Assay for human RAR-related Orphan Receptor gamma (RORg) (AID 2283011). Summed up: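 Transient MRTU transfection of HepG2 (TRANS format, exogenous NR-Gal4 chimera). 24 h dosing. Total RNA → oligo(dT) RT → PCR → 6-FAM labelling → HpaI cut → CE. Gain vs DMSO.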

For test [6], the target named is Retinoic acid receptor RXR-alpha (Homo sapiens) (UniProt P19793). As to the kind of experiment: ATG_RXRa_TRANS: Attagene TRANS-FACTORIAL HepG2 Assay for human Retinoid X Receptor alpha (RXRa) (AID 2283012). The essentials:
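HepG2 cells transiently transfected with multiplexed GAL4-UAS reporter units and chimeric NR-GAL4 fusions, dosed 24 h. Reporter mRNA measured by RT-PCR, FAM labelling, HpaI digestion and capillary electrophoresis; gain-of-signal fitted relative to DMSO baseline.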

In test [7] the target is Retinoic acid receptor alpha (Homo sapiens) (UniProt P10276). As to the kind of experiment: ATG_RARa_TRANS: Attagene TRANS-FACTORIAL HepG2 Assay for human Retinoic Acid Receptor alpha (RARa) (AID 2283005). Summed up:
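HepG2 transiently transfected with multiplex GAL4-UAS reporter units including a human RARa–GAL4 chimera; 24 h compound exposure. Reporter mRNA quantified by RT-PCR, 6-FAM labeling and capillary electrophoresis; gain of signal versus DMSO.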

For test [8], the target named is Peroxisome proliferator-activated receptor gamma (Homo sapiens) (UniProt P37231). The test can be described thus: ATG_PPARg_TRANS: Attagene TRANS-FACTORIAL HepG2 Assay for human Peroxisome Proliferator-activated Receptor-gamma (PPARg) (AID 2283007). The essentials: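 Liver-derived HepG2 cells expressing an exogenous NR-Gal4 chimera alongside GAL4-UAS reporter genes; 24 h exposure. Fluorescence of reporter RT-PCR products, separated by capillary electrophoresis, gives mRNA induction relative to DMSO.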
Peroxisome proliferator-activated receptor gamma (Homo sapiens), sequence (P37231 whole entry, looked up, the tested form may be a part): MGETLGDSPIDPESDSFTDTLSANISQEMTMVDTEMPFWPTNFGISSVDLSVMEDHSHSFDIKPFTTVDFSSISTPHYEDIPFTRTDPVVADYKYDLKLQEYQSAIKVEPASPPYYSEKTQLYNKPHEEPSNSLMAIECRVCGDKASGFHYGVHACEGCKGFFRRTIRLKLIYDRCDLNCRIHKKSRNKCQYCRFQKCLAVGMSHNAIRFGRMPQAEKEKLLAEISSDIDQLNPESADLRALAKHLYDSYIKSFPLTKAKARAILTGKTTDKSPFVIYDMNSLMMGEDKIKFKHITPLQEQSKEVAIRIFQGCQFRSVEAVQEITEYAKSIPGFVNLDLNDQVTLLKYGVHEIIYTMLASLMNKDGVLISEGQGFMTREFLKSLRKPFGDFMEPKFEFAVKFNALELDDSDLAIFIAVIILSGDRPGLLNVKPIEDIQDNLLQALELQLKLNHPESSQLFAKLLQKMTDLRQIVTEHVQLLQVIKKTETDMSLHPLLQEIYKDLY

Read-out in test [9]: Intercellular Adhesion Molecule 1 (ICAM1), ICAM1 (gene 3383)
The test can be described thus: BSK_3C_ICAM1: BioMAP Diversity Plus: 3C Assay for Intercellular Adhesion Molecule 1 (ICAM1) Biomarker Activity (AID 2283003; active = hit-call score of the fitted dose curve at least 0.9, where 1 is the maximum; inactive = score below 0.9). The settings on record: primary human endothelial cells (HUVEC); actives raise or lower the signal. The essentials: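 Primary human umbilical vein endothelial cells in the BioMAP 3C system were exposed to chemicals for 24 h, then ICAM-1 was quantified by ELISA. Activity was fitted bidirectionally against the DMSO negative control baseline.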

Test [10] has as its target human Retinoic Acid Receptor gamma (RARg), RARG (gene 5916) (UniProt P13631). As to the kind of experiment: ATG_RARg_TRANS: Attagene TRANS-FACTORIAL HepG2 Assay for human Retinoic Acid Receptor gamma (RARg) (AID 2283009). Summed up:
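HepG2 cells transiently transfected with multiplexed reporter units expressing chimeric RARg-GAL4 and GAL4-UAS-driven reporters; 24 h compound exposure. Reporter mRNA quantified by RT-PCR with fluorescent labelling and capillary electrophoresis; gain-of-signal fitted relative to DMSO baseline.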

Results filed as inconclusive are left out. Activity calls are given as the source filed them. The calls were made as follows, unless noted: active = hit-call score of the fitted dose curve at least 0.9, where 1 is the maximum; inconclusive = response in the unintended direction; inactive = score below 0.9.

By AC50 is commonly meant the midpoint of the concentration-response curve, whichever way the signal moves.

human Peroxisome Proliferator-activated Receptor delta (PPARd), PPARD (gene 5467), sequence (Q03181 whole entry, looked up, the tested form may be a part): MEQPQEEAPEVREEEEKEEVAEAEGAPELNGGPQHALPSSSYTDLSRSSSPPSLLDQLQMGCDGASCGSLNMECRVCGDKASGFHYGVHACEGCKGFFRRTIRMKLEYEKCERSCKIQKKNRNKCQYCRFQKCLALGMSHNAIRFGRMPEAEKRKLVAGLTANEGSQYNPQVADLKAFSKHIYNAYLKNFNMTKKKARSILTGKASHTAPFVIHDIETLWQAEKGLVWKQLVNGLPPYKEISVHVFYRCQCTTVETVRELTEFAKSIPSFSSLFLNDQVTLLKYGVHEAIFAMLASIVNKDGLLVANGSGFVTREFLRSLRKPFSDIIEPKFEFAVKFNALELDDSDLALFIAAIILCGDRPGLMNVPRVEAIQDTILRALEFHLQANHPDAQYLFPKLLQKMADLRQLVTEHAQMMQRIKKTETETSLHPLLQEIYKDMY
human RAR-related Orphan Receptor gamma (RORg), RORC (gene 6097), sequence (P51449 whole entry, looked up, the tested form may be a part): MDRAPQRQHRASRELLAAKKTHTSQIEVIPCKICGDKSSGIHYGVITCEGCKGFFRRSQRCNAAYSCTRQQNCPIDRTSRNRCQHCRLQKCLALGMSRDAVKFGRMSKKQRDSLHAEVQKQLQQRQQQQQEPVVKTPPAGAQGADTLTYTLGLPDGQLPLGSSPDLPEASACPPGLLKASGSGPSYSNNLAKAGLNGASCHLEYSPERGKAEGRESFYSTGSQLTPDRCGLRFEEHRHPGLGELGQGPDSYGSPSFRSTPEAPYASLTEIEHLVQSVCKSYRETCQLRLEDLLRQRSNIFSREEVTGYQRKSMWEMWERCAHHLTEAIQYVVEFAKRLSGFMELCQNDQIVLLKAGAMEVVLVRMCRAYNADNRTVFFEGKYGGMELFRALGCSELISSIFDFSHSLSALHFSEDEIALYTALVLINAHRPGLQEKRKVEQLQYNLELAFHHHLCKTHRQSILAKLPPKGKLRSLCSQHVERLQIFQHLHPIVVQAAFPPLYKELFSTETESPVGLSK
human Retinoic Acid Receptor gamma (RARg), RARG (gene 5916), sequence (P13631 whole entry, looked up, the tested form may be a part): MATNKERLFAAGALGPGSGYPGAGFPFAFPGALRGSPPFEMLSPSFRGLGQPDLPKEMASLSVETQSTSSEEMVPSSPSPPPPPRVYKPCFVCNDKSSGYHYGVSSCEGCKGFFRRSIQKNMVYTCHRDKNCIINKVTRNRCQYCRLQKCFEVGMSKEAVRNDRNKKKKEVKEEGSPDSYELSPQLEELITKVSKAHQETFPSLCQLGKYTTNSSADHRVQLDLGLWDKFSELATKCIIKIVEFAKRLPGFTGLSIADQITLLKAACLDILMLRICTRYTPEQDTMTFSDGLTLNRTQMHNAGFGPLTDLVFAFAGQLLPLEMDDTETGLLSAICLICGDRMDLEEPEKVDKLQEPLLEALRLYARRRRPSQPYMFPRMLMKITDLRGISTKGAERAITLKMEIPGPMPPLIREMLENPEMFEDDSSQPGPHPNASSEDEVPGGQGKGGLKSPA
Retinoic acid receptor RXR-alpha (Homo sapiens), sequence (P19793 whole entry, looked up, the tested form may be a part): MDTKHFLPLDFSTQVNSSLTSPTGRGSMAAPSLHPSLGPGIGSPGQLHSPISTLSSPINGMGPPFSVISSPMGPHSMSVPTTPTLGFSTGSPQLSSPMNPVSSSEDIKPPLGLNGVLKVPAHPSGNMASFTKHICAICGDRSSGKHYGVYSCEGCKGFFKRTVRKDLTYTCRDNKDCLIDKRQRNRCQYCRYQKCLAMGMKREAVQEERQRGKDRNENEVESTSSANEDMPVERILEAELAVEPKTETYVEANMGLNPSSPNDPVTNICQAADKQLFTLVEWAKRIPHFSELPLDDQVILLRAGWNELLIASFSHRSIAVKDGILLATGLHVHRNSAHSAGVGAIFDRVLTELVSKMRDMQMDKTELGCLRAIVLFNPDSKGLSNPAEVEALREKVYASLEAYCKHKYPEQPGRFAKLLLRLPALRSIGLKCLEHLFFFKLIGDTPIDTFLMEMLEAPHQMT
Retinoic acid receptor alpha (Homo sapiens), sequence (P10276 whole entry, looked up, the tested form may be a part): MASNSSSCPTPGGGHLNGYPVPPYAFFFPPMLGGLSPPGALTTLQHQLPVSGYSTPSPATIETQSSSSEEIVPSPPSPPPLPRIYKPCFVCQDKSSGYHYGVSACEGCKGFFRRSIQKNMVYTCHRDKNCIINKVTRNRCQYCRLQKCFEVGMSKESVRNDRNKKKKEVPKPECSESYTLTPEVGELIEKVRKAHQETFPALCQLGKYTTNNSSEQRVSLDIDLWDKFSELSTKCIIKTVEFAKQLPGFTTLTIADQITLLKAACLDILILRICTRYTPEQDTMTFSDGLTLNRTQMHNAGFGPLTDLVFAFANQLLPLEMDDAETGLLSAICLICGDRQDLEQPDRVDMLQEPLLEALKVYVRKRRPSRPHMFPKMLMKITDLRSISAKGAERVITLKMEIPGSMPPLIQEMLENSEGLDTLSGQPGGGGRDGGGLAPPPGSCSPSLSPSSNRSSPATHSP

Turning to `Cc1cccc(N)n1`, the molecule was called inactive in test [1], in [2], in [3], in [4], in [5] and in test [6].

On to `CCCCCCCCCCCCCCCC[n+]1ccccc1`, for which the molecule was called inactive in [1], in test [2], in test [7], in [8] and in test [3].

As to `CCCCC(CC)COC(=O)c1ccccc1O` (stereo not given), the call in test [1], in test [9], in test [2], in [8], in test [3] and in test [4] was inactive. In addition, the result in test [5] and in [6] was inactive.

As for `CCOC(=O)NNc1nncc2ccccc12`, the molecule was called inactive in test [1], in test [2], in [3], in test [10] and in test [6].

For the molecule `CC(C)(C)C1CCCCC1=O` (stereo not given), the call in test [1], in [2], in test [3], in test [10], in [4] and in [6] was inactive.

For the molecule `C/C=C\C/C=C/CCCCCCCCOC(C)=O`, the molecule was classed as inactive in test [1], in test [9], in test [4] and in test [6]. In addition, the half-maximal activity concentration (AC50) in test [8] is 8.89 µM (active); in test [3], 40.8 µM (active).

Turning to `CC(C)C(=O)C(C)C`, the molecule was called inactive in test [1] and in test [9]. For the same molecule, the AC50 in [8] was 6.38 µM (active).

Take `CCCCCC(C)O` (stereo not given): the outcome in [1], in [2], in test [8], in [4] and in test [6] was inactive.

In the case of `S=C(NC1CCCCC1)NC1CCCCC1`, the molecule was called inactive in test [1], in [9], in test [8] and in [10]. The AC50 in test [3] is 8.05 µM (active).

Turning to `O=C(Cl)c1cc(C(=O)Cl)cc(C(=O)Cl)c1`, the outcome in test [1], in test [8] and in test [6] was inactive. In test [9], the AC50 is 12.7 µM (active).

With `CCC(C)(C)C1CCCCC1OC(C)=O` (stereo not given), the call in test [1], in test [2], in test [8], in test [3], in test [10] and in test [6] was inactive.

Consider `NC(=O)C1CO1` (stereo not given), for which the call in [1], in test [2], in [7], in test [5] and in test [6] was inactive.

`CCCCCCCCCCCCCCCC[N+](C)(C)CC`: the result in test [1], in test [2], in [3] and in [6] was inactive. The AC50 in test [9] is 3.44 µM (active); in test [8], 15.6 µM (active).

`CC(=O)OCC(C)OC(C)=O` (stereo not given): the molecule was called inactive in [1], in [2], in test [3], in test [4] and in [5].
